The values below come from PubChem BioAssay (NCI).

This is part of a sample that, as a whole, favours compounds with a hit. Of some 83,000 tested, about 20% had one in any assay.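 96-well plates, one dose, 48 hours. Percent growth reported; active if below 10.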 Values without a mark were called inactive. Activity calls are given as the source filed them.

Some test systems named below: SR leukemia; RPMI-8226 leukemia; OVCAR-8 ovarian; OVCAR-5 ovarian; OVCAR-4 ovarian; SK-OV-3 ovarian; IGROV1 ovarian; OVCAR-3 ovarian; HS 578T breast; NCI/ADR-RES ovarian.
What all share (assay): NCI-60 one-dose screen, 48 h (100 = growth as untreated, 0 = no growth, -100 = all killed)
Holding throughout (conditions): 10 µM unless noted

`NC(=O)c1c(Nc2ccccc2)nn2cc(-c3nc4ccccc4s3)c(N)nc12`: the growth with SR leukemia was 82.8%; in the assay on RPMI-8226 leukemia it was 96.4%; in the assay with OVCAR-8 ovarian, 102%; in the assay on OVCAR-5 ovarian, 104%; in the assay on OVCAR-4 ovarian it was 97.1%; in the assay on SK-OV-3 ovarian, 94.8%. In addition, the growth in the assay with IGROV1 ovarian was 93.3%; in the assay with OVCAR-3 ovarian, 107%; with HS 578T breast it was 93.3%; in the assay with NCI/ADR-RES ovarian, 98.9%.

For `O=C(O)CC1Cc2ccccc2C1C(=O)O` (stereo not given), the growth in the assay on SR leukemia was -8.39% (active); in the assay with RPMI-8226 leukemia, 110%; in the assay with OVCAR-8 ovarian it was 101%; in the assay with OVCAR-5 ovarian it was 108%; in the assay on OVCAR-4 ovarian it was 113%; in the assay on SK-OV-3 ovarian it was 102%. Further, the growth was 110% with IGROV1 ovarian, 102% in the assay on OVCAR-3 ovarian, 104% in the assay on HS 578T breast and 99.5% with NCI/ADR-RES ovarian.

For `CCC(CCCN1C(=O)c2ccccc2C1=O)Nc1cc(OC)cc2cccnc12` (stereo not given), the growth in the assay with SR leukemia is 73.5%; in the assay with RPMI-8226 leukemia it was 102%; in the assay on OVCAR-8 ovarian, 96.1%; in the assay on OVCAR-5 ovarian, 89.6%; with OVCAR-4 ovarian, 39.9%; in the assay on SK-OV-3 ovarian, 107%. The growth in the assay with IGROV1 ovarian was -7.61% (active); in the assay on OVCAR-3 ovarian, 106%; with HS 578T breast, 84.5%; with NCI/ADR-RES ovarian, 99.5%.

`COc1ccc(/C=C/C(=O)/C=C/c2cc3ccccc3[nH]c2=O)cc1`: the growth in the assay with SR leukemia was -2.08% (active); in the assay on RPMI-8226 leukemia, -22% (active); in the assay with OVCAR-8 ovarian, -11.8% (active); in the assay on OVCAR-5 ovarian, 125%; in the assay with OVCAR-4 ovarian, 74.5%; in the assay with SK-OV-3 ovarian it was 88.8%. Further, the growth with IGROV1 ovarian is 130%; in the assay with OVCAR-3 ovarian, 32%; with HS 578T breast it was 102%; with NCI/ADR-RES ovarian, 92.5%.

For `CC[n+]1c(C)ccc2cc(C)ccc21`, the growth in the assay on SR leukemia is 94.4%; in the assay on RPMI-8226 leukemia it was 101%; in the assay on OVCAR-8 ovarian it was 88.4%; in the assay on OVCAR-5 ovarian, 109%; in the assay with OVCAR-4 ovarian, 106%; in the assay on SK-OV-3 ovarian it was 97.8%. Also, the growth is 104% in the assay on IGROV1 ovarian, 104% with OVCAR-3 ovarian, 112% in the assay with HS 578T breast and 104% with NCI/ADR-RES ovarian.

As to `CCC(C)[C@H](NC(=O)Nc1cc(C(F)(F)F)cc(C(F)(F)F)c1)C(=O)N[C@@H](Cc1cn(C)cn1)C(=O)OC` (stereo not given in full), the growth in the assay on SR leukemia was -37.8% [100 µM] (active); with RPMI-8226 leukemia it was -65.7% [100 µM] (active); with OVCAR-8 ovarian, -78.3% [100 µM] (active); in the assay with OVCAR-5 ovarian, -93.7% [100 µM] (active); with OVCAR-4 ovarian it was -96.7% [100 µM] (active); in the assay on SK-OV-3 ovarian, -100% [100 µM] (active). The growth in the assay on IGROV1 ovarian is -81.5% [100 µM] (active); in the assay with OVCAR-3 ovarian it was -97.6% [100 µM] (active); in the assay on HS 578T breast it was -18.6% [100 µM] (active); with NCI/ADR-RES ovarian, -49.2% [100 µM] (active).

`Brc1ccc(-c2nc3ccccc3s2)cc1`: the growth in the assay on SR leukemia is 86.9%; in the assay on RPMI-8226 leukemia, 94.4%; with OVCAR-8 ovarian it was 106%; in the assay on OVCAR-5 ovarian, 90.9%; in the assay with OVCAR-4 ovarian, 93.5%; in the assay with SK-OV-3 ovarian, 91.8%. Further, the growth with IGROV1 ovarian was 73.9%; in the assay on OVCAR-3 ovarian, 99%; in the assay on HS 578T breast it was 89.6%; in the assay on NCI/ADR-RES ovarian, 99.3%.

As to `COc1ccc2oc(=O)cc(CN3C(=O)S/C(=C\c4ccc(Cl)cc4)C3=O)c2c1`, the growth in the assay with SR leukemia is 71.8%; with RPMI-8226 leukemia, 73.1%; with OVCAR-8 ovarian, 100%; in the assay on OVCAR-5 ovarian, 97.3%; with OVCAR-4 ovarian it was 91.7%; in the assay with SK-OV-3 ovarian, 113%. Further, the growth in the assay with IGROV1 ovarian is 102%; in the assay on OVCAR-3 ovarian, 89.1%; in the assay with HS 578T breast, 108%; with NCI/ADR-RES ovarian, 94.6%.

In the case of `CCC(CCCN1C(=O)c2ccccc2C1=O)Nc1cc(OC)cc2c(C)ccnc12` (stereo not given), the growth with SR leukemia was 54.9%; in the assay with RPMI-8226 leukemia, 96%; in the assay with OVCAR-8 ovarian, 98.7%; in the assay on OVCAR-5 ovarian it was 99.9%; with OVCAR-4 ovarian, 73.8%; in the assay on SK-OV-3 ovarian, 100%. In addition, the growth in the assay on IGROV1 ovarian was 137%; in the assay with OVCAR-3 ovarian it was 99.1%; with HS 578T breast, 86.7%; in the assay on NCI/ADR-RES ovarian, 121%.

Consider `FC(F)(F)c1cccc(-c2[nH]ncc2-c2nnnn2-c2ccccc2)c1`, for which the growth was 25.6% in the assay with SR leukemia; 29.6% in the assay with RPMI-8226 leukemia; 58.9% with OVCAR-8 ovarian; 69.6% in the assay on OVCAR-5 ovarian; 66.4% in the assay with OVCAR-4 ovarian; 55.4% with SK-OV-3 ovarian. The growth in the assay with IGROV1 ovarian is 56.2%; in the assay with OVCAR-3 ovarian, 48.4%; in the assay with HS 578T breast, 43.6%; in the assay on NCI/ADR-RES ovarian, 12.2%.

As to `O=C(c1ccccc1)c1ccccc1-c1ccccc1`, the growth was 19.2% with SR leukemia; 13.6% in the assay on RPMI-8226 leukemia; 36.7% in the assay with OVCAR-8 ovarian; 52.6% in the assay with OVCAR-5 ovarian; 83.3% in the assay with OVCAR-4 ovarian; 23.5% in the assay on SK-OV-3 ovarian. Also, the growth is 41.7% with IGROV1 ovarian, 13.3% with OVCAR-3 ovarian, -6.36% (active) in the assay with HS 578T breast and -23.7% (active) in the assay on NCI/ADR-RES ovarian.

For `O=C(Nc1ccc(-n2cc(-c3ccncc3)c(-c3ccc(Cl)c(O)c3)n2)cc1)Nc1cc(C(F)(F)F)cc(C(F)(F)F)c1`, the growth was -0.887% (active) with SR leukemia; -25.7% (active) in the assay with RPMI-8226 leukemia; 18.2% with OVCAR-8 ovarian; 38.2% in the assay on OVCAR-5 ovarian; 26.5% with OVCAR-4 ovarian; 15% in the assay on SK-OV-3 ovarian. Also, the growth was 23.4% with IGROV1 ovarian, 17.3% with OVCAR-3 ovarian, -31.2% (active) in the assay on HS 578T breast and 11.3% in the assay with NCI/ADR-RES ovarian.

Consider `[N-]=[N+]=Nc1ncc(-c2ccc(C(F)(F)F)cc2)c(NC2CCCCCC2)n1`, for which the growth is -21.8% [100 µM] (active) with SR leukemia; -21% [100 µM] (active) in the assay on RPMI-8226 leukemia; 37.2% [100 µM] in the assay on OVCAR-8 ovarian; 65% [100 µM] with OVCAR-5 ovarian; 28.9% [100 µM] with OVCAR-4 ovarian; 71.6% [100 µM] in the assay with SK-OV-3 ovarian. Further, the growth in the assay on IGROV1 ovarian was 36.3% [100 µM]; in the assay on OVCAR-3 ovarian, 7.63% [100 µM] (active); in the assay with HS 578T breast, 52.3% [100 µM]; with NCI/ADR-RES ovarian, 43.7% [100 µM].
